We go through 33 compounds from PubChem BioAssay AID463173 (ICCB-Longwood Screening Facility, Harvard Medical School, 2010).

Hit rate of the full screen: of about 52,000 compounds, about 4,300 (8.3%) were called active. The sample as a whole holds a higher share of actives than the screen did. Values without a mark were called inactive. No stated cut-off is given here; in the data, active means survival mostly below about 52% (no sharp cut-off); inactive means mostly above about 56%.

The assay deals with DeltatarO mutant. Kind of assay: S. aureus survival, RN4220 and DeltatarO strains – OD600, teichoic acid synthesis inhibitors, primary screen (AID 463173). Particulars: S. aureus RN4220 wild type/DeltatarO growth, OD600, 18 h, active compounds read low, screened at 18.75 µg/mL (by protocol).
For the compound `C=CCc1ccccc1OCC(O)CN1CCN(c2ccccc2)CC1` (stereo not drawn), the survival is 83%.
The same measure for `Cc1ccc(C(=O)N(Cc2sccc2C)C2CCS(=O)(=O)C2)cc1` (stereo not drawn): 76%; for `CCN1CCC(N(Cc2ccc3c(c2)OCO3)C(=O)Nc2cccc(C)c2C)CC1`: 94%; for `COc1ccc(C(=O)NCC(c2ccco2)S(=O)(=O)c2ccc(F)cc2)cc1` (stereo not drawn): 68%.
Take `Cc1cccc(NC(=O)c2cc(S(=O)(=O)NCCc3ccccc3)ccc2F)c1C`: the survival is 73%.
As for `COc1ccc(NC(=O)N2CCOc3ccc(Cl)cc32)cc1`, the figure is 44% (active).
Regarding `O=C(Cn1ncc2c3ccccc3n(Cc3ccccc3F)c2c1=O)N1CCCCCC1`, the survival is 70%.
On to `Cc1ccc(Cc2c(C)nc3c(-c4ccccc4)c(C)[nH]n3c2=O)cc1`, for which the survival was 0% (active).
As for `CCCCNC(=O)CN1CCN(c2ncc(NC(=O)c3ccc(Cl)cc3)cc2C(=O)O)CC1`, the survival was 94%.
For `COc1cccc(CNC(=O)c2ccc3oc(=O)n(Cc4ccccc4)c3c2)c1`, the survival was -1% (active).
Turning to `Cc1cc(C)c2c(n1)SCC(=O)N2CC(=O)Nc1c(C)cccc1C`, the survival is 98%.
For `O=C(NC1CCCCC1)c1ccc2c(c1)N(Cc1cccc(F)c1)C(=O)c1ccccc1S2`, the survival was 88%.
The same measure for `Cc1cc(C(F)(F)F)n2nc(C)cc2n1`: 68%.
Turning to `CCOc1ccc(/C=C/c2nc(C#N)c(NC(C)CC)o2)cc1` (stereo not drawn), the survival is 68%.
As for `CCOc1ccc(Nc2nc(N)c(C(=O)c3ccccc3Cl)s2)cc1`, the survival was 0% (active).
Take `CCCCOc1ccccc1C(=O)N(Cc1ccc(C)o1)C1CCS(=O)(=O)C1` (stereo not drawn): the survival was 71%.
The same measure for `O=C(CC1CCCCC1)Nc1ccccn1`: 73%; for `Cc1cc(=O)c2cc(Br)ccc2[nH]1`: 71%.
With `Cn1c(=O)oc2cc(S(=O)(=O)CCC(=O)NCCc3ccccc3)ccc21`, the survival was 96%.
The same measure for `CCOc1c(CC2C(=O)Nc3ccc(Br)cc32)cccc1OC` (stereo not drawn): 102%.
In the case of `CC1CCc2c(sc(NC(=S)NC(=O)c3ccn(C)n3)c2C(N)=O)C1` (stereo not drawn), the survival is 99%.
As for `COC(=O)c1cc2oc(C)cc2n1CC(=O)Nc1cc(Cl)ccc1OC`, the figure is 77%; as for `COc1ccc(Cl)cc1NC(=O)CN1Cc2ccccc2C1=O`, 100%; as for `Clc1ccc2c(c1)NC(c1ccncc1)=NC(c1cccs1)=N2`, 76%.
As for `CCc1c(C)c2ccc(O)c(CN3CCN(c4ccc(F)cc4)CC3)c2oc1=O`, the figure is 55%.
As for `CN1C(=O)Cc2cc(S(=O)(=O)NCCc3ccccc3)ccc21`, the figure is 123%.
Take `Cc1cccc(C2NC(=O)c3c(sc4c3CCN(C)C4)N2)c1O` (stereo not drawn): the survival is 125%.
The same measure for `CN(C)c1ccc(/C=C(\C#N)c2nc(-c3ccc(Cl)c(Cl)c3)cs2)cc1`: 76%; for `CCCN(C(=O)Cc1c(C(=O)O)[nH]c2ccc(Cl)cc12)c1ccc(OCC)cc1`: 47% (active).
The same measure for `CC1CCN(Cc2c(O)ccc3c(=O)c(-c4ccc(Cl)cc4)c(C(F)(F)F)oc23)CC1`: 60%.
As to `Cc1cccc(N2CCN(S(=O)(=O)c3ccc4c(c3)C(C(C)C)C(=O)N4)CC2)c1C` (stereo not drawn), the survival was 55%.
Take `CCC(=O)Nc1ccc(Cl)c(-c2nc3ccccc3[nH]2)c1`: the survival was 49% (active).
For `Cc1ccc(S(=O)(=O)N(CC(=O)NCCSc2ccc(Cl)cc2)c2ccccc2C)cc1`, the survival is 58%.
